Screens as filed in PubChem BioAssay.
Rab9 promoter act: Rab9 promoter activation; Potency, µM (titrated, usually from 9.22 µM), for inactives: at the top dose activation, negative = inhibition, most hits filed as activators; 320,000 tested, 2.8% active; Huh7 Rab9 promoter-luciferase reporter, luminescence, 24 h; AID 485297; note: % of control where 0% means no effect; nearly all actives have a fitted effect of over 60% in size
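Luminescence read-out: Huh7 cells stably expressing Rab9-luciferase, treated 24 h with compound at 37 °C, then lysed with luciferase reagent for 10 min at ambient before reading.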
SMN2 splice up: increases expression of the SMN2 splice variant; 210,000 tested, 2.8% active; HEK293 SMN2-luciferase splicing reporter, luminescence, 30-36 h; Potency, µM (top dose mostly 46.1 µM), inactives show at the top dose activity change, positive = activation, usual class: activators; AID 1458; note: % of control where 0% means no effect; nearly all actives have a fitted effect of over 55% in size
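qHTS luciferase splicing reporter: luminescence rises when SMN2 exon 7 is included in transfected HEK293 cells. Compound exposure lasted 30-36 h at 37C, with 4.5 mM final sodium butyrate as control, followed by a ONE-Glo read.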
FLuc modulator: inhibits or activates purified firefly luciferase, miR-21 counter-screen. P08659. purified FLuc, Km substrates, luminescence inhibition. Potency, µM (doses to about 57.5 µM), inactives show top-dose activity change, negative = inhibition, most hits filed as inhibitors. 360,000 tested, 6.9% active;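 note: plate controls were vehicle for no effect and reference inhibitor for full effect; nearly all actives have a fitted effect of over 55% in size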
Target sequence (P08659 whole entry, looked up): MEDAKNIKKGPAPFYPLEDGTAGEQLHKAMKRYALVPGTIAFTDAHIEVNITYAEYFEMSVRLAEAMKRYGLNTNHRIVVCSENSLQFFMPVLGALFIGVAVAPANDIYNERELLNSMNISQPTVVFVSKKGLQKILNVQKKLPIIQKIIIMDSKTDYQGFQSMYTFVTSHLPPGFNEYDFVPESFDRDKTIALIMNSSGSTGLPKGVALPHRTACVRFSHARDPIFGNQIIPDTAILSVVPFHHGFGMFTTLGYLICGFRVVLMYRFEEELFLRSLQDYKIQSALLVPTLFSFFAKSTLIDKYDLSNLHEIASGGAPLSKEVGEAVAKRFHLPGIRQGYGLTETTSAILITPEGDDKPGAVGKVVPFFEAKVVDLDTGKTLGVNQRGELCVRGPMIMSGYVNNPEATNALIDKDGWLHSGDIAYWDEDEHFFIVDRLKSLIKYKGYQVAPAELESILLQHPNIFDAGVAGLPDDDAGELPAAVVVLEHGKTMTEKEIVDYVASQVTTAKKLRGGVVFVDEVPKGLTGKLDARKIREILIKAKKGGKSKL
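Purified P. pyralis luciferase (10nM final) with 10uM D-luciferin and 10uM ATP (Km levels) in 50mM Tris acetate pH 7.5, 10mM Mg acetate, 0.01% Tween-20, 0.05% BSA; qHTS 6-point titration, ~60 µM downward; luminescence read.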
ELG1 genotoxic: induces genotoxicity in HEK293T cells with luciferase-tagged ELG1 | HEK293T ELG1-luciferase reporter, luminescence, 16 h | Potency, µM (series often up to 46 µM), for the others: top-dose activity change, positive = activation, actives largely listed as activators | 330,000 tested, 1.3% active; note: % of control where 0% means no effect; nearly all actives have a fitted effect of over 60% in size
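Step 1: seed 2,000 HEK293T ELG1-luciferase cells per well. Step 2: add compound or DMSO, incubate 16 hr at 37 °C. Step 3: ONE-Glo, 30 min at room temperature, read luminescence.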
NPC1 prom act: NPC1 promoter activation; Huh7 NPC1 promoter luciferase reporter, 24 h; Potency, µM (top dose mostly 9.22 µM), for inactives: top-dose activation, most hits filed as activators; 320,000 tested, 2.4% active; AID 485313; note: % of control where 0% means no effect; nearly all actives have a fitted effect of over 60% in size
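Compounds in DMSO were transferred onto Huh7 NPC1-luciferase reporter cells pre-incubated 2 h; after 24 h at 37 °C, Amplite reagent was dispensed and luminescence recorded 10 min later.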
Active calls of the source: *; ? = inconclusive; . = no result given; [ ] = remark or other dose. Shown are actives, neighbours in structure and some others; about 7.4% of the full set was active somewhere. Calls come from the whole dose curve; as a rule, active = well fitted curve in the direction sought with a large enough effect; inconclusive = small, poorly fitted or top-dose-only effect, or another doubt; inactive = no such curve, though single readings can be large; an effect the other way counts as inactive or inconclusive. Potency is the fitted concentration of half-maximal effect.

SMILES | Rab9 promoter act | SMN2 splice up | FLuc modulator | ELG1 genotoxic | NPC1 prom act
O=C(Nc1cccc([N+](=O)[O-])c1)Nc1ccc2c(c1)CCC2 | ? | . | ? | -1% | ?
C/C(Cc1ccccc1)=N\NC(=O)c1ccc(F)cc1 | 0% | -36%[1.84 µM] | -9% | 4% | 4%
Clc1ccc(/C(Cc2nc3ccccc3[nH]2)=N\Nc2ccccc2)cc1 | 2.8µM* | . | 13µM* | ? | 3.5µM*
Nc1ccc(Cc2ccc(N)c(O)c2)cc1O | ? | 5% | 19µM* | -13% | 0%
O=Cc1cc(N=Nc2cccc(C(=O)O)c2)ccc1O | ? | 15% | 11µM* | -2% | ?
COc1ccc(OC)c(NC(=O)c2ccc(OCC(=O)N3CCOCC3)c(OC)c2)c1 | 1% | . | 0% | 1% | -7%
CC(=O)c1c(C)[nH]c(C2=NNC(=NCc3ccccc3)SC2)c1C | -7% | -19% | -10% | ? | 3%
CCCCOC(=O)n1c(=S)oc2cc(Cl)ccc21 | -6% | -11% | 17µM* | 1% | 0%
COCCCNC(=O)c1oc2c(c1C)-c1nn(Cc3cccc(Cl)c3)cc1CC2 | . | . | -17% | . | .
Cc1cc(C(=O)N2CCCC(C(=O)c3ccc(Cl)cc3C)C2)no1 (stereo unspecified) | 6% | . | -1% | -10% | -4%
C[C@@H]1c2ccccc2Cn2cc3c(c21)C(=O)c1cccc(OP(=O)(O)OCc2ccccc2)c1C3=O | . | -8%[9.22 µM] | . | . | .
O=C(CSc1nc2[nH]ncc2c(=O)[nH]1)Nc1ccc(Cl)cc1 | 2% | . | -4% | 0% | -1%
COCc1nc(-c2ccc(-c3ccc(C)cc3)nc2OC)no1 | ? | -3% | 17µM* | 15% | 18%
N#C/C(=C(/O)CCl)c1nc(-c2ccccc2)cs1 | 17% | . | ? | 14% | 2%
COc1ccc(-c2ccc(-c3noc(-c4ccc(OC)c(OC)c4)n3)c(OC)n2)cc1 | 3% | -21% | 0% | 0% | -2%
CC1=NN(CCC#N)C(=O)/C1=C/c1ccc(N(C)C)cc1 | 3% | 0% | 19µM* | 5% | 1%
COc1ccc(-c2nc3ccccn3c2/N=C/c2ccc(OC)c(OC)c2)cc1O | 6% | 6% | 13µM* | 8% | -5%
CC(=O)/C(N=Nc1ccc2c(c1)OCCO2)=C(\C)O | 5% | -88% | 9.5µM* | ? | 12%
COc1ccc(-n2nc(C(=O)NCC(=O)NCCCN3CC(C)CC(C)C3)c3ccccc3c2=O)cc1 (stereo unspecified) | -4% | . | 2% | 4% | 2%
Cc1ccc(-n2ncc3c(Nc4cccc(C(F)(F)F)c4)ncnc32)cc1C | . | . | 15µM* | . | .
Cc1cccc(NC(=O)c2cnc3ccccn3c2=O)c1 | 0.32µM* | 0.71µM* | 0.67µM* | 0.41µM* | 0.63µM*
COc1ccc(-c2cc(=O)oc3c4c(ccc23)OCN(Cc2ccccc2)C4)cc1 | . | -9% | -2% | . | .
Cc1cc(S(=O)(=O)Nc2cc3c(cc2NCc2ccccc2)n(C)c(=O)n3C)ccc1F | . | 10µM* | 24µM* | . | .
CC(CNC(=O)c1cc2cc(S(=O)(=O)N3CCCCC3)ccc2n1C)c1ccccc1 (stereo unspecified) | . | . | -5% | . | .
CCc1noc(C)c1C(=O)N(CC(C)C)c1c(N)n(Cc2ccccc2)c(=O)[nH]c1=O | 0% | . | 3% | 0% | -3%
SMILES | Rab9 promoter act | SMN2 splice up | FLuc modulator | ELG1 genotoxic | NPC1 prom act
O=C(c1ccco1)N1CCN(c2ncnc3c(-c4ccc(Cl)cc4)nsc23)CC1 | 9% | . | 6µM* | ? | 1%
COc1cc(/C=C(\C#N)c2nc3c(s2)CCCC3)ccc1O | ? | 22µM* | 6µM* | 11µM* | ?
COc1ccc(-c2nnc(SC(C)C(=O)O)o2)cc1 (stereo unspecified) | . | -1% | 12µM* | . | .
Cc1ccc(-n2ncc(C(=O)NCCN3CCC(Cc4ccccc4)CC3)c2C2CCN(C(=O)OC(C)(C)C)CC2)cc1 | . | . | -8% | . | .
COc1ccccc1C(=O)Nc1cccc(OCc2cc(=O)n3c4c(sc3n2)CCCC4)c1 | . | 13% | 6µM* | . | .
Cc1ccc(C(=O)N/N=C2\CCCc3ccccc32)c(C)c1 | ? | 13µM* | 6µM* | 13% | 2.8µM*
N#Cc1ccccc1-c1csc(N2CCC(C(N)=O)CC2)n1 | . | . | -19% | . | .
O=S(=O)(Cc1cc(-c2ccccc2Cl)no1)c1ccccc1 | 2.8µM* | ? | 17µM* | ? | ?
CC(C)C(OC(=O)c1cc2c(s1)CCCCC2)C(=O)NC(N)=O (stereo unspecified) | 14% | -2% | ? | 7% | -2%
CCCCCNC(=O)c1ccc2c(=O)[nH]c3c(C(=O)NCC4CCCO4)sc(=S)n3c2c1 (stereo unspecified) | -2% | 20% | ? | -12% | -1%
Cc1nc(NCc2ccccc2)c2nc(-c3ccccc3)n(CCN3CCCC3)c2n1 | . | 3% | . | . | .
CCC(=O)Nc1cc(C)c(O)c(-c2nc3ncccc3o2)c1 | . | . | 3% | . | .
Cc1cc(C)c(C#N)c(SCC(=O)N(CCC#N)c2ccc3c(c2)OCCO3)n1 | -4% | . | -2% | 7% | -1%
O=C(O)Cn1c(=O)c(F)cn(C2CCCO2)c1=O (stereo unspecified) | 0% | . | 1% | 0% | -3%
Cc1ccc(-n2ncc3c(Nc4ccccc4C)ncnc32)cc1 | . | . | 3.4µM* | . | .
CCOC(=O)c1ccc2[nH]c3ccccc3c2c1 | ? | ? | 19µM* | 10% | 18%
CCN(CC)c1ccc(/C=N/NC(=O)c2ccc3nc[nH]c3c2)c(O)c1 | -39% | . | 13µM* | ? | -32%
CC(=O)Cc1nsc(NC(=O)c2ccc(-c3ccc(F)cc3)o2)n1 | 16% | 2% | 6µM* | 1% | -2%
Cc1cc(NCCN2CCOCC2)n2nc(C)c(-c3ccccc3)c2n1 | 0% | 10% | -8% | 3% | 1%
O=C(/C=C/c1ccccc1Cl)OCC(=O)c1ccc[nH]1 | 2% | . | 9.5µM* | 6% | 11%
COC(=O)c1ccc2[nH]c(C(C)(C)O)c(C)c2c1 | ? | . | 19µM* | ? | ?
O=C(O)CCCN1C(=O)/C(=C\c2ccco2)SC1=S | -22% | . | ? | -4% | -5%
COc1ccc(C(=O)COC(=O)c2ccc(N(C)C)cc2)cc1 | ? | 5% | 1% | -2% | 21%
COc1ccc(-c2csc(N3CCOCC3)n2)cc1OC | ? | ? | 12µM* | 18µM* | ?
CCc1ccc(/C(C)=N/NC(=O)c2ccccn2)cc1 | 1% | 17% | ? | 5% | 12%
COc1ccccc1CNC(=O)Cn1c(=O)oc2cc(S(=O)(=O)N3CCCC3)ccc21 | 0% | -34% | -1% | -2% | -1%
COc1ccccc1NC(=O)c1cc(=O)[nH]c2ccccc12 | 11% | . | -3% | -1% | 11%
COc1ccc(-c2c(C)nn(-c3ccccc3)c2N)cc1 | ? | ? | 21µM* | ? | ?
CCCCCCOC(=O)Sc1nc2ccccc2o1 | 0% | 4% | 24µM* | 1% | -1%
